# Bioassay records as filed in PubChem.
# Anthrax LT inh = qHTS Assay for Anthrax Lethal Toxin Internalization; Cells, anthrax lethal toxin internalization, FRET ratio (460/530); Potency, µM (series often up to 40 µM), inactives show top-dose activity change, negative = inhibition, usual class: inhibitors; actives 0.67% (n = 70,000); also: % is scaled to controls: 0 for no effect and ±100 for the full control effect; nearly all actives have a fitted effect of over 50% in size
# AmpC nodet inh = Promiscuous and Specific Inhibitors of AmpC Beta-Lactamase (assay without detergent) | AmpC nitrocefin hydrolysis, absorbance 480 nm, no detergent | Potency, µM (doses to about 28.7 µM), for inactives: at the top dose activity change, negative = inhibition | actives 1.8% (n = 71,000); also: % of control where 0% means no effect
# Target sequence (P00811 whole entry, looked up): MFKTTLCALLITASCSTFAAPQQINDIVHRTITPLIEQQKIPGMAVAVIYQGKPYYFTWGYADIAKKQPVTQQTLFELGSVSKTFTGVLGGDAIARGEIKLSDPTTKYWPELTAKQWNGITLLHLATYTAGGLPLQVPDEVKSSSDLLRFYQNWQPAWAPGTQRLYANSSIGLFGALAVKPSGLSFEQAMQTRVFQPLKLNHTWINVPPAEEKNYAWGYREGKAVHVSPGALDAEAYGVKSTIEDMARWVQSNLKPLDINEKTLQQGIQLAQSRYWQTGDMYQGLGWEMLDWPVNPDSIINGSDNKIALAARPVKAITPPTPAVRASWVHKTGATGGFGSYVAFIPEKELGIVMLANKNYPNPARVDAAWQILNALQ
#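 Enzyme, pH 7.0 phosphate. Compound titrations were pre-incubated with AmpC for 15 min at room temperature before nitrocefin (stock 800 uM) addition; product formation was recorded at 480 nm every 20 s for 4 min.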
# AmpC det inh = Promiscuous and Specific Inhibitors of AmpC Beta-Lactamase (assay with detergent); P00811; purified AmpC, nitrocefin hydrolysis with detergent; Potency, µM (titrated, usually from 28.7 µM), without a hit: at the highest dose activity change, negative = inhibition; actives 0.09% (n = 71,000); AID 584, 2007; active = well fitted curve in the direction sought with a large enough effect; inconclusive = small, poorly fitted or top-dose-only effect; also: % is scaled to controls: 0 for no effect and ±100 for the full control effect
#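 E. coli AmpC (5.3 nM) in 20 mM phosphate pH 7.0 with 0.01% Triton X-100, preincubated 15 min RT with compound; nitrocefin (2 uL of 800 uM stock) hydrolysis followed by 480 nm absorbance every 20 s over 4 min.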
# SmPrx2 inh = Schistosoma Mansoni Peroxiredoxins (Prx2). Schistosoma mansoni peroxiredoxin 2 (Prx2). S. mansoni Prx2 activity coupled to TGR/GSH (TGR is thioredoxin glutathione reductase), NADPH fluorescence loss, qHTS. Potency, µM. actives 0.07% (n = 65,000)
#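 Purified S. mansoni TGR and Prx2 in pH 7.4 phosphate buffer with EDTA and Tween-20 were preincubated with compounds for 15 min. Further NADPH/GSH was added, then a 2.5 mM H2O2 aliquot initiated turnover, followed kinetically by NADPH fluorescence.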
# Starred values were filed as active, the others as inactive; ? = inconclusive; / = no result shown; [ ] = dose if it differs, or a comment. In the library only some 2.4% were active in any assay of this set; here they are far more common. Unless noted, calls follow the shape of the full dose curve. Potency is read from the fitted curve at half-maximal effect.
SMILES,Anthrax LT inh,AmpC nodet inh,AmpC det inh,SmPrx2 inh
N[C@]1(C(=O)O)CC[C@@H](C(=O)O)C1,-0.5%,3.6%,-1.3%,>57
CC1(C(=O)NCCCNc2ncc(C(F)(F)F)cc2Cl)C=CC2(CCCCC2)N1C(=O)c1ccccc1 (centres undefined),25.1µM*,7.8%,11.2%,/
O=C(Nc1ccccc1)c1ccccc1O,-12.9%,-10.3%,1.8%,>57
COc1cccc(NC(=O)CN2C(=O)COc3ccc(Cl)cc32)c1,15.8µM*,-5.4%,11.9%,>57
COc1ccc2[nH]cc(CCNc3ccnc(-c4ccccc4C)n3)c2c1,?,-4.2%,-2.9%,>57
Cc1ccccc1NC(=O)NCCN1C(=O)C2C3C=CC(C3)C2C1=O (centres undefined),-13.1%,2µM*[single pt active],13.2%,>57
COc1cccc(-c2cc(N)nn2C(=O)Nc2ccc(Cl)cc2)c1,?,3.98µM*[single pt active],13.8%,>57
Cc1cc(O)ccc1Nc1nc2ccccc2nc1Nc1ccc(O)cc1C,15.6%,12.6µM*,3.9%,/
COc1ccc(OC)c(NC(=O)C2COc3ccccc3O2)c1 (centres undefined),12.6µM*,8.2%,10.0%,/
CN(c1nnc(N)s1)C1CCCCC1,-2.3%,3.98µM*[single pt active],21.1%,>57
CC(=O)c1ccc(OCC(O)CN2CCOCC2)cc1 (centres undefined),-14.0%,3.98µM*[single pt active],8.2%,>57
O=c1cccc2n1C[C@@H]1C[C@H]2CN2CCCC[C@H]12,?,-4.9%,-2.3%,>57
O=c1c2ccccc2oc2cc(O)c([C@@H]3COC[C@@H](CO)[C@@H](O)[C@@H](O)[C@H]3O)c(O)c12,?,-7.6%,1.2%,>57
Cc1cc(C)n2nc(S(=O)(=O)NCCc3ccccc3)nc2n1,-9.7%,3.98µM*[single pt active],13.7%,>57
S=C(Nc1ccccc1)Nc1ccccc1C#Cc1ccccc1,?,5.01µM*,-0.3%,>11.4
CC[C@@]12CCCN3CCc4c(n(c5ccccc45)C(=O)C1)[C@H]32,-3.6%[8 µM],10.9%[5.75 µM],-0.6%[5.75 µM],>57
O=C(Cn1c(=O)sc2ccccc21)Nc1ccc(S(=O)(=O)N2CCCCC2)cc1,-1.7%,6.31µM*,-4.5%,>57
O=C(NCCO)c1ccc2[nH]c3c(c2c1)CCCC3,-13.2%,2.3%,5.3%,/
CCOC(=O)N1CCN(c2c(N3CCC(N4CCCCC4)CC3)c(=O)c2=O)CC1,10.8%,3.98µM*[single pt active],12.0%,>57
COC1=CC(=O)OC(CCc2ccccc2)C1 (centres undefined),-0.3%,10.5%,8.4%,/
Oc1ccc(Cl)cc1Cc1cc(Cl)ccc1O,15.8µM*,?,3.9%,/
C=C[C@@]1(C)C=C2CC[C@@H]3[C@](C)(CCC[C@@]3(C)C(=O)O)[C@H]2CC1,?,-15.5%,-8.1%,>57
CC(=O)c1ccc(OCC(O)CN2CCC(C)CC2)cc1 (centres undefined),-7.6%,3.98µM*[single pt active],12.3%,>57
O=C(c1ccc2c(=O)n(Cc3ccc4c(c3)OCO4)c(=S)[nH]c2c1)N1CCCCC1,0.9%,15.8µM*[single pt active],11.4%,>57
CCN(CC)S(=O)(=O)c1ccc(NC(=O)Cn2c(=O)sc3ccccc32)cc1,-20.9%,?,0.8%,>57
SMILES,Anthrax LT inh,AmpC nodet inh,AmpC det inh,SmPrx2 inh
O=C(NCCN1C(=O)C2C3C=CC(C3)C2C1=O)N1CCCCC1 (centres undefined),-6.6%,3.98µM*[single pt active],12.9%,>57
NC1(C(=O)NC2(C(=O)O)CCCC2)CCCC1,?,-3.2%[5.75 µM],-2.2%[5.75 µM],>57
C=C(C)COc1ccc(-c2[nH]ncc2Oc2cccc(OC)c2)c(O)c1,?,10µM*,2.5%,?
Cc1ccc2nc(NC(=O)CN(C)S(=O)(=O)c3ccc(Br)s3)sc2c1,5.01µM*,-21.5%,3.0%,>57
CC1CCN(S(=O)(=O)c2ccc3c(c2)oc(=O)n3CC(=O)N2c3ccccc3CC2C)CC1 (centres undefined),?,16.9%,3.4%,>57
CCCCCCC#CC1C=CC(OC(=O)OCC)C(COC(=O)OCC)O1 (centres undefined),12.3%[8 µM],/,/,/
Cc1ccccc1/C=C\C1=NCCN1,-2.1%,-6.0%,-0.2%,>57
CC(C)=NOC[C@@H](C)[C@H](OCc1ccccc1)C(C)C,-3.9%[8 µM],/,/,/
N#C[C@@H](Cc1ccc(O)c(O)c1)C(=O)N1CCc2ccccc21,-0.6%,-16.3%,-0.7%,>57
O=C(NCCN1C(=O)C2C3C=CC(C3)C2C1=O)Nc1cccnc1 (centres undefined),?,3.98µM*[single pt active],13.5%,>57
CC(=O)[C@@H]1CC[C@H]2[C@H]3CC[C@H]4C[C@@H](O)CC[C@]4(C)[C@@H]3CC[C@]12C,-19.1%,10.5%,-2.8%,>57
COc1ccc2nc(NC(=O)C3CCN(S(=O)(=O)c4cccc5nsnc45)CC3)sc2c1,12.6µM*,7.3%,0.5%,>57
COc1cccc(Cn2nnc(C(=O)NCc3ccccc3Cl)c2N)c1,?,3.98µM*[single pt active],10.8%,/
CCCCOC(=O)C1C2C=CC3(CN(CCc4ccccc4)C(=O)C13)O2 (centres undefined),14.9%,3.98µM*[single pt active],11.7%,>57
CCC(C)NC(=O)C1c2ccccc2C(=O)N1Cc1ccccc1OC (centres undefined),9.3%,4.0%,-3.1%,>57
NC(=O)COc1ccc(=O)n(-c2ccccc2)n1,-8.0%,3.98µM*[single pt active],10.3%,>57
O=C(Cn1ncc2c(=O)oc3ccccc3c21)N1CCC(N2CCCCC2)CC1,-13.3%,3.16µM*[single pt active],9.8%,>57
COc1ccccc1S(=O)(=O)Cc1ccc(C(=O)N2CCOCC2)o1,-0.5%,3.16µM*[single pt active],13.2%,>57
O=C(Nc1nnc(C2CC2)s1)c1cccc(S(=O)(=O)N2CCc3ccccc32)c1,0.9%,10µM*,-1.8%,>57
CCN1CCCC1CNC(=O)C1CCN(Cc2nc(-c3cccc(Br)c3)oc2C)CC1 (centres undefined),6.31µM*,49.6%,-4.0%,>57
CCc1ccc(N2CC34C=CC(O3)C(C(=O)OC(C)C)C4C2=O)cc1 (centres undefined),17.5%,3.16µM*[single pt active],6.4%,>57
c1ccc(-c2nnc(N3CCN(c4ccccn4)CC3)c3ccccc23)cc1,10µM*,39.2%,-3.9%,>57
CC(=O)N1CC2(CC2)CC1c1ccccc1 (centres undefined),?,5.0%,-1.3%,>57
CCCC[C@@H]1CN2[C@H](c3ccc(Br)cc3)[C@@H](C)CC[C@H]2C(=O)O1,-21.5%[8 µM],/,/,/
O=C(Nc1c2c(nn1-c1ccc(F)cc1)CSC2)c1ccc(S(=O)(=O)N2CCOCC2)cc1,-5.7%,24.0%,-1.3%,>57
O=C1CC(O)(C(F)(F)F)Oc2c1ccc1ccccc21 (centres undefined),10µM*,-21.2%,-0.2%,/
COc1ccccc1-c1cc(NCc2cnc(C)cn2)ncn1,-18.7%,33.7%,10.9%,?
O=C(/C=C\c1ccc(O)cc1)c1ccc(O)cc1O,-10.4%,-18.3%,2.1%,/
